From PubChem
LMNA splice mod: LMNA splicing modulation; HeLa LMNA splicing GFP/RFP minigene ratio, 48 h; hit rate 0.01% among 200,000; AID 1487; Potency, µM (titrated, usually from 46.1 µM), for the others: at the top dose ratio change, negative = inhibition, hits mostly inhibitors; active means well fitted inhibition curve with a large enough effect in the signal ratio, with a control signal flat, not every such curve was filed as active; inconclusive means small, poorly fitted or top-dose-only effect, or effect the other way, or a change in a side signal; the % refers to the signal ratio; further: potency means the concentration at half of the fitted maximal effect
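S3 HeLa cells stably expressing lamin A-EGFP splicing minigene plus DsRed2, 600 cells/well, 48 h compound exposure at 37C. Laser-scanning cytometry; analysed as GFP (500-530 nm)/RFP (575-640 nm) total intensity ratio; 0.5% DMSO vehicle.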
12-hLO inh: inhibitors of human 12-lipoxygenase (ALOX12). P18054. hit rate 0.12% among 150,000. purified 12-hLO, xylenol orange hydroperoxide absorbance. Potency, µM (titrated, usually from 57.1 µM), without a hit: top-dose activity change, negative = inhibition, hits mostly inhibitors. AID 1452; active means well fitted inhibition curve with a large enough effect; inconclusive means small, poorly fitted or top-dose-only effect; further: potency means the concentration at half of the fitted maximal effect; nearly all actives have a fitted effect of over 55% in size
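150 nM 12hLO, 25 mM Hepes pH 7.0 + 0.01% Triton X-100; cpd preinc 15 min RT; 40 uM arachidonic acid, 30 min RT; Fe-XO 30 min; A573/A405 ratio as read-out.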
PNC assembly inh: perinucleolar compartment assembly inhibition. PC3M PTB-GFP, PNC prevalence imaging, 16 h; hits give low values. activity change (PNC), negative = inhibition, % at 10 µM. hit rate 3.1% among 140,000;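 active means readout at or below -70, meaning at least 70% loss of cells showing the perinucleolar compartment, a nuclear body marking cancer cells; inconclusive means readout between -30 and a set limit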;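 further: plate controls were DMSO wells for no effect and camptothecin positive control wells for full effect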
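Compounds are pinned in duplicate onto adhered PC3M cells stably expressing GFP-tagged PTB and incubated 16 h at 37 C. Cells are then fixed, nuclei stained with Hoechst, and PNC-positive cells counted.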
HPGD block: blocks human HPGD enzyme activity. purified HPGD, NADH fluorescence kinetic, PGE2 substrate. P15428. hit rate 4.3% among 150,000. Potency, µM, without a hit: at the highest dose activity change, negative = inhibition, actives largely listed as inhibitors; further: potency means the concentration at half of the fitted maximal effect
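NADH formation kinetics: reaction with 30 uM PGE2 and 1 mM NAD+ (final), 20 nM enzyme, Tris-HCl pH 8 with Tween 20, after 15 min compound preincubation at room temperature. Fluorescence change, last versus first of five reads.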
ALDH1A1 block: blocks purified human ALDH1A1 activity; P00352; Purified ALDH1A1, NADH fluorescence, propionaldehyde substrate; Potency, µM (series often up to 75.3 µM), for inactives: at the top dose activity, negative = inhibition, usual class: inhibitors; hit rate 7.3% among 220,000; AID 1030;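 further: potency means the concentration at half of the fitted maximal effect; plate controls were no enzyme wells and a reference inhibitor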
Target sequence (P00352 whole entry, looked up): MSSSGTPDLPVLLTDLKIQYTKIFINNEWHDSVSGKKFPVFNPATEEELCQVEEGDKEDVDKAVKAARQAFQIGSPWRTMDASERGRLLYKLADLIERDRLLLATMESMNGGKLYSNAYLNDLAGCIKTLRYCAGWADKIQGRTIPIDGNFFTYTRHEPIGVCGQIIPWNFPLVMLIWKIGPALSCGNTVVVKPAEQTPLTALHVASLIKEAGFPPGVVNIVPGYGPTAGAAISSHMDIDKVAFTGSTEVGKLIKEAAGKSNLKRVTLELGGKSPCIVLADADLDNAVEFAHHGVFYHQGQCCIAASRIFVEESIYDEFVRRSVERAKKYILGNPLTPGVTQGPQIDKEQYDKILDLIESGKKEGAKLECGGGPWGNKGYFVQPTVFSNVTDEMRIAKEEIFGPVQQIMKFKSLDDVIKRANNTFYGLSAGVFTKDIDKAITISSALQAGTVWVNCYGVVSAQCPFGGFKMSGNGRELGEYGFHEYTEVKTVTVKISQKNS
* hit, by the source's call; [ ] = dose if it differs, or a comment. In the library only some 10% were active in any assay of this set; here they are far more common. Unless noted, the call rests on the fitted dose curve; in most records, active means well fitted inhibition curve with a large enough effect (not every such curve was filed as active); inconclusive means small, poorly fitted or top-dose-only effect, or another doubt; inactive means no such curve, though single readings can be large or run the other way. Unless noted, on the % scale 0 is the no-effect control and ±100 the full control effect.

`COc1ccc(CNC(=O)CS(=O)(=O)c2cccc3nsnc23)cc1` gave LMNA splice mod 10.2%[46 µM].
Screening CS(=O)(=O)Nc1ccc(C(=O)NCCSCc2ccccc2)cc1 returned ALDH1A1 block 11.2µM*.
`C1CCC[C@H]2CCCN3CC[C@H](CCCCCC[C@@H]4CCCN5CC[C@H](CC1)OC45)OC23` gave ALDH1A1 block 11.0%.
`Cc1cccc(NC(=S)/N=C(\N)Nc2nc(C)c3ccccc3n2)c1` gave LMNA splice mod inconclusive, 12-hLO inh 7.94µM*, PNC assembly inh 49.6, HPGD block -27.8% and ALDH1A1 block inconclusive.
Screening CCOC(=O)c1[nH]c2ccccc2c1NC(=O)CCN1CC(C)OC(C)C1 (stereo unspecified) returned LMNA splice mod 0.3%, 12-hLO inh -4.3%, PNC assembly inh 25.5, HPGD block -15.0% and ALDH1A1 block -3.3%.
For Cc1ccc(-c2cc(C(F)(F)F)n3ncc(C(=O)N4CCCc5ccccc54)c3n2)cc1 the results were LMNA splice mod 5.9%, 12-hLO inh 1.6%, PNC assembly inh -100.0*, HPGD block -8.4% and ALDH1A1 block -0.5%.
Cc1ccc(/C=N\NC(=O)C2COc3cc4ccccc4cc3O2)o1 (stereo unspecified) was read as LMNA splice mod -1.3%[0.0737 µM], 12-hLO inh -13.8%, PNC assembly inh -11.8, HPGD block 14.1µM* and ALDH1A1 block inconclusive.
`O=C(O)c1ccccc1N[C@H](c1ccccc1)c1ccc2cccnc2c1O` gave 12-hLO inh -23.2%[11.4 µM], HPGD block inconclusive and ALDH1A1 block inconclusive.
`Cc1ccc(OCC(=O)N2CCCCC2)c(Br)c1` gave LMNA splice mod 2.0%, 12-hLO inh -2.3%, PNC assembly inh 44.7, HPGD block 15.8µM* and ALDH1A1 block -0.8%.
Cc1cc2c(cc1NS(=O)(=O)c1ccc(Br)cc1)n(C)c(=O)c(=O)n2C was read as LMNA splice mod 13.8%[46 µM].
`CC(O)c1nc2ccccc2n1CCCCOc1ccccc1` (stereo unspecified) gave LMNA splice mod 12.2%[46 µM] and ALDH1A1 block -6.4%.
For Cc1ccc(-c2csc3nnc(SCC(=O)Nc4nsc(-c5ccccc5)n4)n23)cc1 the results were LMNA splice mod inconclusive, 12-hLO inh -9.3%, PNC assembly inh 7.1, HPGD block -4.1% and ALDH1A1 block 8.91µM*.
CCC(C)c1ccc(NC(=S)Nc2ccc(OC)cc2C)cc1 (stereo unspecified) was read as LMNA splice mod -20.9%, 12-hLO inh 0.4%, PNC assembly inh 20.3, HPGD block 25.1µM* and ALDH1A1 block -0.3%.
Cc1ccccc1Cn1nc(C)c(NC(=O)/C=C/c2cnn(C)c2C)c1C was read as LMNA splice mod 10.6%, 12-hLO inh -0.6%, PNC assembly inh inconclusive, HPGD block -11.3% and ALDH1A1 block -2.0%.
For CC(C)Sc1nnc(CNC(=O)C23CC4CC(CC(C4)C2)C3)n1Cc1ccccc1 the results were LMNA splice mod -14.9%, 12-hLO inh -2.1%, PNC assembly inh -17.4, HPGD block -7.2% and ALDH1A1 block -2.9%.
`CCOc1cc(C=O)ccc1OCC(N)=O` gave LMNA splice mod -7.4%[46 µM] and ALDH1A1 block 11.2µM*.
Screening CCOc1cc(C=O)ccc1OCC(=O)N1CCCC1 returned LMNA splice mod 26.9%[46 µM] and ALDH1A1 block -5.5%.
Cc1ccc(N=N/C(=C\O)C(=O)c2ccc(Cl)cc2)cc1 was read as LMNA splice mod inconclusive and ALDH1A1 block 12.6µM*.
Screening Cn1c(=O)c2c(nc(CN3CCN(C(=O)c4ccco4)CC3)n2CCc2ccccc2)n(C)c1=O returned LMNA splice mod 5.7%, 12-hLO inh -1.4%, PNC assembly inh inconclusive, HPGD block -9.6% and ALDH1A1 block 12.6µM*.
S=C1NC2=C(CCCC2=C2SCCS2)C(c2ccccc2)N1 (stereo unspecified) was read as LMNA splice mod inconclusive and ALDH1A1 block 0.355µM*.
For COc1ccc(Cl)cc1NC(=O)c1cc2ccc3ccc(C)[nH]c3c2n1 the results were LMNA splice mod -9.1%[46 µM].
Screening CCCCn1c(SCC(=O)NCCCOC)nc2c(sc3ccccc32)c1=O returned LMNA splice mod -0.7%[46 µM].
`Cc1ccc(CSc2nc3cccnc3n2Cc2ccc(C(=O)NCc3ccco3)cc2)cc1` gave LMNA splice mod -10.6%[46 µM].
For Clc1nc(Cl)nc(NCCC2=CCCCC2)n1 the results were LMNA splice mod 5.3%[9.22 µM] and ALDH1A1 block -0.7%.
For O=C(NCc1ccco1)Nc1ccccc1Cl the results were LMNA splice mod 8.0%, 12-hLO inh 2.2%, PNC assembly inh 17.1, HPGD block inconclusive and ALDH1A1 block 4.3%.
Cc1cc(C(=O)CSc2nc3ccccc3[nH]2)c(C)n1CC1CCCO1 (stereo unspecified) was read as LMNA splice mod -0.7%, 12-hLO inh 4.3%, PNC assembly inh -3.5, HPGD block 15.8µM* and ALDH1A1 block inconclusive.
For N/C(=N\OC(=O)COc1ccc(Br)cc1)c1ccncc1 the results were LMNA splice mod inconclusive, 12-hLO inh -3.4%, PNC assembly inh -102.2*, HPGD block -8.5% and ALDH1A1 block 6.5%.
CN(C)S(=O)(=O)c1cccc(NC(=S)Nc2cccc3cnccc23)c1 was read as ALDH1A1 block 7.94µM*.
Screening N#CC1=C(SCC(=O)c2ccccc2)NC2=C(C(=O)CCC2)C1c1ccco1 (stereo unspecified) returned LMNA splice mod 6.0%, 12-hLO inh inconclusive, PNC assembly inh -89.4*, HPGD block inconclusive and ALDH1A1 block 8.91µM*.
COc1ccc(NC(=O)CSc2nc3nc(C)c(Cc4ccccc4Cl)c(C)n3n2)cc1OC was read as LMNA splice mod -4.7%[46 µM].
For COc1ccccc1[C@@H]1C(c2ccc(F)cc2)=NN(c2ccc(Br)cc2)[C@H]1C(=O)N1CCOC1=O the results were 12-hLO inh 1.2%[0.00818 µM], HPGD block -18.8% and ALDH1A1 block inconclusive.
For O=C(Nc1ccc2oc(=O)ccc2c1)c1cc2ccccc2o1 the results were LMNA splice mod -13.0%, 12-hLO inh 10.1%, PNC assembly inh -118.9*, HPGD block inconclusive and ALDH1A1 block -2.9%.
For Cc1ccccc1OCCSc1nc2ccc(NC(=O)c3cccc(F)c3)cc2s1 the results were LMNA splice mod -1.2%[46 µM].
`Cc1sc(NC(=O)c2ccc(=O)n(C)n2)nc1-c1ccccc1` gave ALDH1A1 block 28.2µM*.
CSc1nc(Sc2ccccc2Cl)c2ccccc2n1 was read as LMNA splice mod -29.4%, 12-hLO inh -2.5%, PNC assembly inh inconclusive, HPGD block -14.5% and ALDH1A1 block -5.3%.
Screening Cc1ccc(OCC(=O)Nc2nc(-c3ccc(Br)cc3)ns2)cc1 returned LMNA splice mod -27.7%[46 µM].
